Test [1] relates to XIP peptide (Xip251-270) binding. Put plainly: XIP fragment 251-270 binding compounds – biochemical, small-molecule microarray, fluorescence 635/667 nm, 0.1 µg/mL protein, primary screen (AID 1182). The settings on record: fluorescent protein binding, 635 nm, higher = more signal, called active from +8 up or from −8 down.
A further test deals with XIP peptide (Xip251-270). Put plainly: compounds binding XIP fragment 251-270 – biochemical, small-molecule microarray, fluorescence 635/667 nm, 0.5 µg/mL protein, primary screen (AID 1183). The settings on record: fluorescence 635 nm, higher = more signal.
Test [2] is described as follows: blood-stage malaria parasite viability loss – strain 3D7, DAPI fluorescence, 100 nL, primary screen (AID 1184).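 Further: parasites grown inside human red blood cells in medium with human serum.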 The conditions noted are these: P. falciparum 3D7 growth, 3 d, higher = more signal.
Test [3] has as its target Homeobox protein Hox-A13 (Mus musculus) (UniProt Q62424). Put plainly: disruptors of Hoxa13 oligonucleotide interaction – biochemical, fluorescence polarization, labeled oligonucleotide, primary screen (AID 1185). The conditions noted are these: Hoxa13:DNA binding, 15 min, higher = more signal, called active from +8 up or from −8 down. A general note: Polarisation of emitted light reports the rotation of a fluorescent probe.

The source made the active and inactive calls.

Chain of Homeobox protein Hox-A13 (Mus musculus) (Q62424 whole entry, looked up): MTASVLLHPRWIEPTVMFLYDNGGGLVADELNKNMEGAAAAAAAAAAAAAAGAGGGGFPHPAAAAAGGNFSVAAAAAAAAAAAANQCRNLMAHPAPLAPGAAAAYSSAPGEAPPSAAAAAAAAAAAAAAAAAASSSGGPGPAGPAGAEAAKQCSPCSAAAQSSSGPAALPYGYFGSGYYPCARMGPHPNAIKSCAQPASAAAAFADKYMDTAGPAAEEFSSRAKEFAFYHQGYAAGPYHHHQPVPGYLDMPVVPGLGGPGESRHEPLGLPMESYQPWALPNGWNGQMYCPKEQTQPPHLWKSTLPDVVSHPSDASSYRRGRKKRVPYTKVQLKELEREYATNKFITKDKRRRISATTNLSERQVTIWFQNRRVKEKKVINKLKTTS

Regarding `CO[C@H]1COC(=O)CCC[C@H](C)[C@@H](OC)COC(=O)CC=C[C@@H]1C`, the composite z-score in test [1] is -0.294 (inactive); in the test with XIP peptide (Xip251-270) it was 0.003. The z-score in test [2] is -0.809; in test [3], 0.544 (inactive).

Take `CC1(C)O[C@H]2O[C@H]([C@H](O)CON=C3[C@H]4CCn5c(=O)n(-c6ccccc6)c(=O)n5[C@H]4[C@H](O)[C@@H]4O[C@H]34)[C@H](O)[C@H]2O1`: the figures for the composite z-score (in test [1]; with XIP peptide (Xip251-270)) were 0.469 (inactive) and -0.0051, respectively. Besides, the values for the z-score in test [2] and in test [3] were -0.511 and -0.437 (inactive), respectively.

In the case of `CC(CCN1CCc2nc(-c3ccccc3)c(-c3ccccc3)cc2C1)=NO[C@H](C)c1cn([C@H](CO)Cc2ccccc2)nn1`, the composite z-score in test [1] is 0.899 (inactive); with XIP peptide (Xip251-270), 0.529. Further, the z-score in test [2] was -0.618; in test [3], -5.22 (inactive).

Consider `C=CC[C@@H]1C=CC(ON=C(C)C)[C@@H](CO)O1` (some centres undefined), for which the composite z-score in test [1] was -0.649 (inactive); in the test with XIP peptide (Xip251-270) it was -0.0372. Besides, the z-score was 0.367 in test [2] and 2.62 (inactive) in test [3].

For the compound `Cc1cc2c(nc1C)CCCCN2CC(O)CN1CCCc2nc(-c3ccc(Br)cc3)ccc21` (centres undefined), the figures for the composite z-score (in test [1]; with XIP peptide (Xip251-270)) were -0.0362 (inactive) and 0.0985, respectively. For the same compound, the results for the z-score in test [2] and in test [3] were 0.528 and -4.77 (inactive), respectively.

In the case of `CCN1C(=O)[C@H]2[C@H]3[C@H](O)[C@H](O)CC(=NO[C@H](C)c4cn([C@@H]5COC[C@H]5O)nn4)[C@@H]3CC[C@H]2C1=O`, the composite z-score in test [1] was 0.0118 (inactive); in the test with XIP peptide (Xip251-270), -0.629. Moreover, the z-score in test [2] was 0.202; in test [3] it was -0.803 (inactive).

Consider `CC(C)=CCCC(C)=CCON=C1C[C@@H](O)[C@@H](O)[C@@H]2[C@@H]3C(=O)N(c4cccc(Oc5ccccc5)c4)C(=O)[C@@H]3CC[C@H]12`, for which the composite z-score was 0.827 (inactive) in test [1] and -0.256 in the test on XIP peptide (Xip251-270). Moreover, the results for the z-score in test [2] and in test [3] were 0.395 and -0.963 (inactive), respectively.

Take `CC(CCN1CCCCc2nc(C)c(C)cc21)=NOC[C@@H](O)[C@H]1O[C@@H]2OC(C)(C)O[C@@H]2[C@H]1O`: the composite z-score in test [1] was -0.398 (inactive); in the test on XIP peptide (Xip251-270) it was 0.698. For the same compound, the z-score is 0.027 in test [2] and -1.75 (inactive) in test [3].

As to `CC(=O)OC[C@H]1O[C@@H](ON=C2[C@H]3CCn4c(=O)n(-c5ccccc5)c(=O)n4[C@H]3[C@H](O)[C@@H]3O[C@H]23)[C@H](OC(C)=O)[C@@H](OC(C)=O)[C@@H]1OC(C)=O`, the values for the composite z-score (in test [1]; in the test with XIP peptide (Xip251-270)) were -0.455 (inactive) and 0.292, respectively. The z-score in test [2] was -0.541; in test [3], -4.07 (inactive).

`CCOC(=O)[C@H](Cc1ccccc1)NC(=O)CCC1CC(OC(=O)NCc2cccc3ccccc23)CC2(CCCC(COC(=O)NCCc3ccc(Cl)cc3)O2)O1` (some centres undefined): the results for the composite z-score (in test [1]; with XIP peptide (Xip251-270)) were 0.351 (inactive) and 0.568, respectively. In addition, the figures for the z-score in test [2] and in test [3] were -1.93 and -5.98 (inactive), respectively.

For the compound `O=C1C[C@@H](O)[C@@H](O)[C@@H]2[C@@H]3C(=O)N(c4ccc(F)cc4F)C(=O)[C@@H]3CC[C@H]12`, the composite z-score in test [1] is 0.139 (inactive); in the test on XIP peptide (Xip251-270) it was -0.0234. Also, the results for the z-score in test [2] and in test [3] were 0.289 and -0.55 (inactive), respectively.

For `C=CC[C@@H]1C=C[C@H](ON=C(C)CCN2CCCc3nc(C)c(C)cc32)[C@@H](CO)O1`, the composite z-score in test [1] is 1.59 (inactive); with XIP peptide (Xip251-270), 0.241. The z-score in test [2] was -2.16; in test [3], -7.32 (inactive).

As to `COC(=O)[C@H](C)NC(=O)CCC1CC(OC(=O)NCc2ccc3c(c2)OCO3)CC2(CCCC(COC(=O)NCCc3ccc(Cl)cc3)O2)O1` (some centres undefined), the composite z-score is 0.0239 (inactive) in test [1] and 0.375 in the test with XIP peptide (Xip251-270). The z-score in test [2] is -1.97; in test [3] it was -5.07 (inactive).

Take `CCN1C(=O)[C@H]2[C@H]3[C@H](O)[C@H](O)CC(=NO[C@@H](C)c4cc(-c5c(C)cc(C)cc5C)no4)[C@@H]3CC[C@H]2C1=O`: the composite z-score in test [1] was 0.359 (inactive); in the test with XIP peptide (Xip251-270) it was 0.811. Also, the z-score in test [2] is 0.563; in test [3], -6.73 (inactive).

Consider `CCOC(=O)CCN1C(=O)[C@H]2[C@H]3[C@H](O)[C@H](O)CC(=NO[C@@H]4O[C@H](CO)[C@@H](O)[C@H](O)[C@H]4O)[C@H]3CC[C@H]2C1=O`, for which the values for the composite z-score (in test [1]; in the test with XIP peptide (Xip251-270)) were 0.234 (inactive) and 0.405, respectively. Moreover, the z-score was 0.209 in test [2] and -0.139 (inactive) in test [3].

On to `COC(=O)[C@H](C)NC(=O)CCC1CC(OC(=O)NCc2ccc3c(c2)OCO3)CC2(CCCC(COC(=O)NCCCN3CCCC3=O)O2)O1` (some centres undefined), for which the composite z-score was 0.045 (inactive) in test [1] and 0.612 in the test on XIP peptide (Xip251-270). The z-score in test [2] is -1.84; in test [3] it was -5.61 (inactive).

For the compound `COc1ccc(COC(=O)NN=C2C[C@@H](O)[C@@H](O)[C@@H]3[C@@H]4C(=O)N([C@@H](C)c5ccccc5)C(=O)[C@@H]4CC[C@@H]23)cc1`, the composite z-score is -0.216 (inactive) in test [1] and 0.0452 in the test with XIP peptide (Xip251-270). For the same compound, the z-score in test [2] was -0.503; in test [3], -2.18 (inactive).

Turning to `CCCC[C@H]1CN2[C@@H](CC[C@@H](C)[C@@H]2c2ccc(Br)cc2)C(=O)O1`, the composite z-score in test [1] was 0.977 (inactive); in the test with XIP peptide (Xip251-270) it was 0.476. Besides, the z-score was -0.278 in test [2] and -3.59 (inactive) in test [3].

With `CC(C)C(=O)N[C@H]1CCCN1C(=O)C=Cc1ccccc1`, the composite z-score was 0.934 (inactive) in test [1] and -0.168 in the test on XIP peptide (Xip251-270). The z-score is -0.64 in test [2] and -2.18 (inactive) in test [3].

As for `COC(=O)[C@H](C)NC(=O)CCC1CC(OC(=O)NCc2cccc3ccccc23)CC2(CCCC(COC(=O)NCCc3ccccc3OC)O2)O1` (some centres undefined), the results for the composite z-score (in test [1]; in the test with XIP peptide (Xip251-270)) were -0.0645 (inactive) and 0.384, respectively. The figures for the z-score in test [2] and in test [3] were -1.47 and -4.27 (inactive), respectively.

Regarding `O=C(NN=C1C[C@@H](O)[C@@H](O)[C@@H]2[C@@H]3C(=O)N(c4ccc(F)cc4F)C(=O)[C@@H]3CC[C@H]12)OCc1ccccc1`, the figures for the composite z-score (in test [1]; in the test with XIP peptide (Xip251-270)) were 0.081 (inactive) and 0.653, respectively. Besides, the z-score in test [2] is -0.131; in test [3] it was -5.87 (inactive).

These data come from PubChem BioAssay.
